Reference: PubChem BioAssay AID1986 (Sanford-Burnham Center for Chemical Genomics, 2009)
Where “and” joins values, the source holds several entries; their conditions need not be identical. Identical values can stand only once. Screen size: about 290,000 compounds; about 890 (0.31%) were called active. Cut-off read from the data, not from the text of the source: active = inhibition mostly above about 52% (no sharp cut-off); inactive = mostly below about 76%. Shown is part of a subset that was picked to be rich in actives.

Experiment: cell-free HIV fusion peptide-binding blockers – biochemical, uHTS, fluorescence dequenching, primary screen (AID 1986)
Settings: 30 min, stronger effect = higher value
[1] = measured here: repeat confirmation average inhibition, at 18.6 µM

SMILES	inhibition (at 20 µM)	inhibition [1] [%]
O=C1NC(=O)N(c2ccc3c(c2)OCO3)C(=O)/C1=C/c1cccs1	12.1% (inactive)	–
Cc1nc2ccc(Cl)cc2c(=O)n1-c1ccc([N+](=O)[O-])cc1	-1.1% (inactive)	–
O=c1[nH]c(=O)n(-c2ccccc2F)c(O)c1/C=C1\C=Nc2ccccc21	20.7% (inactive)	–
CCOC(=O)c1cc(CC)sc1/N=C/C1C(=O)NC(=S)NC1=O	30.8% (inactive)	–
CN1CCN(c2ccccc2N)CC1	1.6% (inactive)	–
CC(C)n1c(=O)c(C=Nc2ccc(Cl)cc2)c(O)n(Cc2ccco2)c1=O	52.7% (inactive)	4.1
CC1=C(C(=O)O)N2C(=O)C(NC(=O)Cc3ccccc3)C2SC1 (stereo not drawn)	3.3% (inactive)	–
CCN(CC)c1ccc(C=C2C(=O)N(C)C(=S)N(C)C2=O)o1	91% (active)	50.9
CC(C)(C)C(=O)c1cn(Cc2ccccc2)c2ccccc12	-0.8% (inactive)	–
COc1ccc(C(=O)CC2(CC(=O)c3ccc(OC)cc3)C(=O)N(C)C(=O)N(C)C2=O)cc1	3.7% (inactive)	–
CCN(CC)c1ccc(/C=N/c2sc3c(c2C#N)C2CCN3CC2)c(O)c1	120% (active)	193
Cc1ccccc1N1C(=O)/C(=C/c2ccco2)C(=O)NC1=S	76.1% (active)	–
COCCNC(=O)Cn1cc(/C=C2\C(=O)NC(=O)N(c3ccccc3F)C2=O)c2ccccc21	159% (inactive)	–
O=c1[nH]c(=O)n(CC2CCCO2)c(O)c1/C=C1\C=Nc2ccccc21 (stereo not drawn)	5.1% (inactive) and 14.6% (inactive)	–
Cc1ccc(-n2c(O)c(C=NC3CCCC3)c(=O)[nH]c2=O)c(C)c1	2.6% (inactive)	–
O=C(C1c2ccccc2C(=O)N2CCc3ccccc3C12)N1CCC2(CC1)OCCO2 (stereo not drawn)	-2.3% (inactive)	–
CCN(CC)c1ccc(/C=C2\C(=O)NC(=S)N(C)C2=O)o1	149% (inactive)	–
COCCNC(=O)Cn1cc(C=C2C(=O)NC(=O)NC2=O)c2ccccc21	43.1% (inactive)	–
CC(=O)c1c(C)n(Cc2ccccc2Cl)c2ccc(O)cc12	-2.4% (inactive)	–
CCC1CCCCN1P(=O)(c1ccc(C)o1)C(C)(C)C (stereo not drawn)	5.9% (inactive)	–
O=C1NC(=S)N(c2ccccc2)C(=O)/C1=C/c1ccco1	29.6% (inactive)	–
CCOC(=O)C1CCN(C(C)C(=O)c2c(C)[nH]c3cc(C)ccc23)CC1 (stereo not drawn)	8.4% (inactive)	–
CCN1C(=O)NC(=O)/C(=C\c2cn(CC(=O)N3CCCCC3)c3ccccc23)C1=O	92.7% (active)	–
CCOC(=O)Cn1cc(C=C2C(=O)N(C)C(=O)N(C)C2=O)c2ccccc21	58.4% (active)	149

SMILES	inhibition (at 20 µM)	inhibition [1] [%]
CCCCCC(=O)N[C@@H](c1ccccc1)[C@@H](O)C(=O)O[C@H]1C[C@@]2(O)[C@@H](OC(=O)c3ccccc3)C3[C@](C)(C(=O)[C@H](O)C(=C1C)C2(C)C)[C@@H](OC1OCC(O)C(O)C1O)C[C@H]1OC[C@@]31OC(C)=O (stereo partly drawn)	0% (inactive)	–
O=C(O)c1cccc2c1NC(C(=O)O)C1CC(Sc3ccccc3[N+](=O)[O-])C(Cl)C21 (stereo not drawn)	63.2% (active)	–
CCCCn1c(O)c(/C=C2\C=Nc3ccccc32)c(=O)[nH]c1=O	78.2% (active)	–
N#Cc1c(/N=C/c2ccc(O)cc2O)sc2c1C1CCN2CC1	3% (inactive)	–
COc1ccc(-c2nc3ccc(C(=O)N4CCC5(CC4)OCCO5)cc3nc2-c2ccc(OC)cc2)cc1	-1.1% (inactive)	–
O=C1NC(=O)N(c2ccccc2F)C(=O)/C1=C/c1ccc(Sc2nc3ccccc3[nH]2)o1	39% (inactive)	–
Cc1cc(NC(=O)C(Cl)(Cl)Cl)no1	1% (inactive)	–
O=C1Nc2ccc(Br)cc2C(c2ccc(Cl)cc2)=NC1O (stereo not drawn)	-1.3% (inactive)	–
O=P(/C(=N/O)N1CCOCC1)(N1CCOCC1)N1CCOCC1	2.4% (inactive)	–
Cc1ccccc1N1C(=O)NC(=O)/C(=C\c2cc(Br)c(N3CCOCC3)o2)C1=O	147% (inactive)	–
CC(C)Cc1nnc(NC(=O)CCC(=O)N2CCC3(CC2)OCCO3)s1	-0.2% (inactive)	–
CC(C)n1c(=O)c(C=Nc2ccc(Br)cc2)c(O)n(Cc2ccco2)c1=O	66.2% (active)	–
COC(=O)Cn1cc(C=C2C(=O)NC(=O)NC2=O)c2ccccc21	10% (inactive)	–
CC(C)n1c(=O)c(C=Nc2ccc(F)cc2)c(O)n(Cc2ccco2)c1=O	0.1% (inactive)	–
O=C(O)Cn1cc(C=C2C(=O)NC(=O)NC2=O)c2ccccc21	4.8% (inactive)	–
CCn1nc(-c2ccccc2)nc2c(=O)n(C)c(=O)nc1-2	80.2% (active)	60.9
COc1ccc(CCNCc2cccn2C)cc1	-1.8% (inactive)	–
O=C1NC(=O)N(c2ccc(Cl)cc2)C(=O)/C1=C\c1ccc(Sc2nc3ccccc3[nH]2)o1	60.1% (inactive)	26
O=C(Cn1cc(C=C2C(=O)NC(=O)NC2=O)c2ccccc21)NCC1CCCO1 (stereo not drawn)	61.4% (active)	112
O=C1NC(=O)N(c2ccc3c(c2)OCO3)C(=O)/C1=C/c1ccc(N2CCCC2)o1	111% (active)	89.9
CCN(CC)C(=O)Cn1cc(C=C2C(=O)N(C)C(=O)N(C)C2=O)c2ccccc21	9.3% (inactive)	–
CCn1nc(/C=C/c2ccccc2)nc2c(=O)n(C)c(=O)nc1-2	1.1% (inactive)	–
O=C(O)c1ccc(N=Cc2c(O)[nH]c(=O)[nH]c2=O)cc1	15.8% (inactive)	–
CC1CC2(O)c3no[n+]([O-])c3CCC2N1O (stereo not drawn)	1.4% (inactive)	–

SMILES	inhibition (at 20 µM)	inhibition [1] [%]
O=C1N(c2cccc(Cl)c2)C(c2cccnc2)N2CCCN12 (stereo not drawn)	-0.5% (inactive)	–
CN1CCC(C)(O)C2CCCCC21 (stereo not drawn)	-1.3% (inactive)	–
CCC(=O)c1cn(Cc2ccccc2)c2ccccc12	-1.1% (inactive)	–
CN1C(=O)/C(=C\c2ccc(N3CCCCC3)o2)C(=O)NC1=S	151% (inactive)	–
O=C1NC(=O)N(c2cccc(Cl)c2)C(=O)/C1=C\c1ccc(Sc2nc3ccccc3[nH]2)o1	78.9% (active)	–
Cc1cc(/C=C2\C(=O)NC(=O)N(Cc3ccccc3)C2=O)c(C)n1-c1ccc(Cl)c(C(=O)O)c1	52.5% (active)	–
CC/C(=N\NC(=O)c1ccccc1O)c1c(O)n(C2CCCCC2)c(=O)[nH]c1=O	51.3% (inactive)	46.2
CCOc1cccc(N2C(=O)/C(=C/c3ccco3)C(=O)NC2=S)c1	15.4% (inactive)	–
O=C1NC(=O)[C@]2(Cc3ccccc3N3CCN(c4ccccc4)CC32)C(=O)N1Cc1ccccc1 (stereo partly drawn)	1.5% (inactive)	–
O=c1[nH]c(=O)n(Cc2ccccc2)c(O)c1/C=C1\C=Nc2ccccc21	102% (active)	66.2
CCOC(=O)C1C(=O)N(C)C2(C)CC1c1ccccc1O2 (stereo not drawn)	1.4% (inactive)	–
CC(=O)c1ccccc1NC(=O)C1C2CCC(O2)C1C(=O)O (stereo not drawn)	0% (inactive)	–
COC(=O)Cn1cc(C=C2C(=O)N(C)C(=O)N(C)C2=O)c2ccccc21	118% (active)	98.7
CCOC(=O)C1CCN(Cc2ccc(Cl)nc2)CC1	-0.9% (inactive)	–
CC(Cc1ccccc1)[n+]1cc(/N=C(\[O-])Nc2ccccc2)on1 (stereo not drawn)	-1.8% (inactive)	–
CCn1cc(C=C2C(=O)N(C)C(=O)N(C)C2=O)c2ccccc21	6.6% (inactive)	–
CCOC(=O)c1c(C)c(P(=S)(N2CCOCC2)N2CCOCC2)n(C)c1C	-1.8% (inactive)	–
O=C1NC(=O)N(c2ccc3c(c2)OCO3)C(=O)/C1=C/c1ccc(N2CCCCC2)o1	0.8% (inactive)	–
COCCNC(=O)Cn1cc(/C=C2\C(=O)NC(=O)N(c3cccc(C)c3C)C2=O)c2ccccc21	90.2% (active)	50.7
CN1C(=O)/C(=C\c2ccc(N3CCCCCC3)cc2)C(=O)NC1=S	1.7% (inactive)	–
O=C1NC(=O)N(c2ccc3c(c2)OCO3)C(=O)/C1=C\c1ccc(-c2ccccc2C(=O)O)o1	22.4% (inactive)	–
CCn1nc(-c2cccs2)nc2c(=O)n(C)c(=O)nc1-2	1.6% (inactive)	–
CCOc1ccc(N2C(=O)NC(=O)/C(=C\c3ccc(N4CCCCC4)o3)C2=O)cc1	152% (inactive)	–
COC(=O)N(C)c1ccc(C(O)(C(=O)OC)C(F)(F)F)cc1 (stereo not drawn)	0% (inactive)	–

SMILES	inhibition (at 20 µM)	inhibition [1] [%]
Cc1cc(/C=C2\C(=O)NC(=O)N(c3ccccc3)C2=O)c(C)n1-c1ccc(C(=O)O)c(Cl)c1	9.8% (inactive)	–
CCOP(=O)(OCC)/C(C#N)=C/c1ccoc1	13.5% (inactive)	–
FC(F)(F)c1ccccc1NC1=NCCCS1	-1% (inactive)	–
O=C1NC(=O)C(=Cc2ccc(N3CCOCC3)o2)C(=O)N1	127% (inactive)	–
Cc1cc(/C=C2\C(=O)NC(=O)N(Cc3ccccc3Cl)C2=O)c(C)n1-c1ccc(C(=O)O)cc1	67.8% (inactive)	40.6
O=C(COc1ccccc1)c1cn(Cc2ccccc2)c2ccccc12	80.8% (active)	–
CCc1cc(=O)oc2c(C)c(OCC(=O)N3C[C@H]4C[C@@H](C3)c3cccc(=O)n3C4)ccc12	1.3% (inactive)	–
CCOP(=O)(OCC)C(NC(=O)C(C)C)C(Cl)(Cl)Cl (stereo not drawn)	0.1% (inactive)	–
O=C(NCc1ccccn1)c1ccccc1Cl	-1.3% (inactive)	–
C=CCn1c(O)c(/C=C2\C=Nc3ccccc32)c(=O)[nH]c1=O	12.9% (inactive)	–
CN1C(=O)/C(=C/c2ccc(N3CCCCCC3)o2)C(=O)NC1=S	103% (active)	52.7
CC1Oc2cc3c(-c4c(O)cc(O)c5c(O)c6c(cc45)OC(C)C(C)C6=O)c(O)cc(O)c3c(O)c2C(=O)C1C (stereo not drawn)	54.2% (active)	–
COCCCNC(=O)Cn1cc(/C=C2\C(=O)NC(=O)N(c3ccccc3F)C2=O)c2ccccc21	159% (inactive)	–
O=C1NC(=O)N(c2ccc3c(c2)OCO3)C(=O)/C1=C\c1ccc(N2CCCCC2)o1	112% (active)	70.4
CN1C(=O)C(=Cc2cn(CC(=O)N3CCCC3)c3ccccc23)C(=O)N(C)C1=O	9.1% (inactive)	–
CCOC(=O)C1(c2ccccc2)CCN(CCC(=O)Nc2ccccc2OC)CC1	1.8% (inactive)	–
NC(=O)c1cn(C2CCCCC2)c2ccccc2c1=O	-1.7% (inactive)	–
Fc1ccc(Cn2nnnc2C(c2ccc(F)cc2)N2CC=C(c3ccc(F)cc3)CC2)cc1 (stereo not drawn)	-1.1% (inactive)	–
Cc1ccccc1N1C(=O)NC(=O)/C(=C/c2ccc(N3CCOCC3)o2)C1=O	124% (active)	80.2
Cc1ccc2c(c1Cl)NC(C(=O)O)C1CC(Sc3ccccc3[N+](=O)[O-])C(Cl)C21 (stereo not drawn)	63% (inactive)	28
CCOc1ccc(-n2c(O)c(/C=C3\C=Nc4ccccc43)c(=O)[nH]c2=O)cc1	166% (inactive)	–
CN1C(=O)C(=Cc2ccc(Sc3ccccc3)o2)C(=O)N(C)C1=O	15.9% (inactive)	–
CC(=O)c1ccc2c(c1)C1C(Cl)C(Sc3ccccc3[N+](=O)[O-])CC1C(C(=O)O)N2 (stereo not drawn)	54.5% (inactive)	1.3
